# Values joined by “and” are separate entries in the source; they are usually repeats but may differ in a detail not shown here. Equal values may be shown once. Inconclusive results are not listed. Active and inactive are the calls of the source. Cut-off read from the data, not from the text of the source, unless noted: active = inhibition above about 80%; inactive = the rest.
# Experiments:
# [1] = target: 6-phosphogluconate dehydrogenase, decarboxylating (Homo sapiens) (UniProt P52209); assay: 6PGD enzyme inhibitors, primary screen, biochemical, human, recombinant enzyme, NADPH absorbance (AID 1159550;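 active = at least 20% inhibition of 6-phosphogluconate dehydrogenase activity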); conditions: recombinant 6PGD, NADPH absorbance 341 nm; at 10 µM; stronger effect = higher value
# Sequence of 6-phosphogluconate dehydrogenase, decarboxylating (Homo sapiens) (P52209 whole entry, looked up): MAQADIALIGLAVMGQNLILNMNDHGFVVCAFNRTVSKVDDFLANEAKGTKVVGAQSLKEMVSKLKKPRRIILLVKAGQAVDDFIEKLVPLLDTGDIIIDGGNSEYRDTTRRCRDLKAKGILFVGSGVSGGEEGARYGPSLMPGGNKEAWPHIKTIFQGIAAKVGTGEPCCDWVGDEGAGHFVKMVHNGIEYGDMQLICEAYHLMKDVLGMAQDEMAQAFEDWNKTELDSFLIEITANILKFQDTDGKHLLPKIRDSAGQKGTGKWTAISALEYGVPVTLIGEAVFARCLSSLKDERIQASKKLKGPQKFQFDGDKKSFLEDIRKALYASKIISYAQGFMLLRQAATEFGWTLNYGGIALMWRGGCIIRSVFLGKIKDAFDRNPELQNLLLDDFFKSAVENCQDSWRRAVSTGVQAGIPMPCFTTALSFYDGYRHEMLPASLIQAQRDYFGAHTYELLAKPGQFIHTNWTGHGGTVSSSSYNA
# [2] = sensitizers of A549 cells to miR-34 induction, primary screen, imaging, A549 dox-inducible miR-34, nuclei and caspase counts (AID 1347080;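 active = compounds whose cell count with miR-34 switched on is under 0.7 times the count with it off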); conditions: A549 miR-34 inducible, Hoechst nuclei count, 48 h
# [3] = survival rescue of mitochondrial mutant cells in low glucose, primary screen, MELAS cybrids, Rieske KO mouse fibroblasts, CellTiter-Glo (AID 1508586;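 active = mean z-score across replicates of 1.96 or higher in either the MELAS or the Rieske mutant cell line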;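 note: z relative to plate mean and SD of compound and empty wells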)
# [4] = viability rescue of complex I mutant cybrids, primary screen, cell-based, galactose medium, ATP luminescence (AID 1645843;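 active = z-score of at least 1.8 in each of two replicates, scored against plate mean and spread of sample wells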;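 note: positive z means more ATP and so rescue of galactose-driven cybrid death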); conditions: complex I mutant cybrid cells, 72 h, stronger effect = higher value
# [5] = LFS_MB_P medulloblastoma growth inhibition, cell-based, chromothripsis tumors, cisplatin or BGB combos (AID 1671449); conditions: LFS_MB_P medulloblastoma cells;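 note: cells exposed for 96 hours; 0% = vehicle DMSO and 100% = killing by high DMSO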
# [6] = HDN33 neuroblastoma growth inhibition, cell-based, chromothripsis tumors, cisplatin or BGB combos (AID 1671450); conditions: HDN33 neuroblastoma cells, stronger effect = higher value;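 note: cells exposed to compound for four days; 0% = vehicle DMSO and 100% = cell killing by high DMSO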
# [7] = ICB984 medulloblastoma cell growth inhibition, synergistic combos for chromothripsis tumors, cisplatin or BGB combos (AID 1671451; call rule not given here;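 note: cells exposed for 96 hours before readout; 0% = vehicle DMSO and 100% = killing by high DMSO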); conditions: ICB984 medulloblastoma cells, drug combinations, stronger effect = higher value
# [8] = LFS_MB_1R medulloblastoma cell growth inhibition, synergistic combos for chromothripsis tumors, cisplatin or BGB combos (AID 1671452); conditions: LFS_MB_1R medulloblastoma cells, stronger effect = higher value;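 note: cells exposed for 96 hours before readout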
# [9] = HTB85 osteosarcoma cell growth inhibition, synergistic combos for chromothripsis tumors, BGB or cisplatin IC20 combos (AID 1671453); conditions: HTB85 osteosarcoma cells, drug combinations, stronger effect = higher value;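 note: cells exposed for 96 hours before readout; 0% = vehicle DMSO and 100% = high DMSO killing control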
# [10] = CRL2098 osteosarcoma cell growth inhibition, synergistic combos for chromothripsis tumors, BGB or cisplatin IC20 combos (AID 1671454); conditions: CRL2098 osteosarcoma cells, drug combinations, stronger effect = higher value;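 note: cells exposed for 96 h before readout; 0% = vehicle DMSO and 100% = killing by high DMSO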
# [11] = HD-MB03 medulloblastoma cell growth inhibition, synergistic combos for chromothripsis tumors, BGB or cisplatin IC20 combos (AID 1671455; in the data active = inhibition above about 83%;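 note: 0% = vehicle DMSO and 100% = high DMSO as cytotoxic control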); conditions: HD-MB03 medulloblastoma cells, stronger effect = higher value
# [12] = UWB1.289 ovarian carcinoma cell growth inhibition, synergistic combos for chromothripsis tumors, BGB or cisplatin combos (AID 1671456); conditions: UWB1.289 ovarian carcinoma cells, stronger effect = higher value;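 note: cells exposed to compound for four days; 0% = vehicle DMSO and 100% = killing by high DMSO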
# [13] = LFS_MB_2R medulloblastoma cell growth inhibition, synergistic combos for chromothripsis tumors, cisplatin combos (AID 1671457); conditions: LFS_MB_2R medulloblastoma cells, stronger effect = higher value;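 note: cells exposed to compound for four days before readout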
# [14] = MDA-MB-436 breast carcinoma cell growth inhibition, synergistic combos for chromothripsis tumors, BGB or cisplatin combos (AID 1671458; call rule not given here;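 note: cells exposed for 96 hours; 0% = vehicle DMSO and 100% = killing by high DMSO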); conditions: MDA-MB-436 breast carcinoma growth inhibition, drug combinations, stronger effect = higher value
# [15] = UWB1.289_BRCA1 ovarian cancer growth, cell-based, BGB or cisplatin combinations (AID 1671459); conditions: UWB1.289 BRCA1 ovarian carcinoma, drug combinations, stronger effect = higher value
# [16] = human astrocyte viability loss, single and combined drugs, cytotoxicity control for chromothriptic childhood tumor combination screen, cell-based, BGB or cisplatin IC20 combos (AID 1671460); conditions: Human astrocytes, drug combinations, stronger effect = higher value;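 note: cells exposed to compounds for 96 hours before viability readout; 0% = vehicle and 100% = killing control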
# [17] = growth inhibition of BT084 medulloblastoma cells, cell-based, ICGC_MB145, cisplatin and BGB IC40 combos (AID 1671461); conditions: drug combinations, stronger effect = higher value;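 note: cells exposed to drugs for 96 hours; 0% = vehicle DMSO and 100% = high DMSO full killing control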
# [18] = growth inhibition of RCMB18 medulloblastoma cells, cell-based, cisplatin and BGB IC40 combos (AID 1671462); conditions: stronger effect = higher value;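 note: cells exposed to compound for four days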
# [19] = growth inhibition of CRL1545 osteosarcoma cells, cell-based, cisplatin and BGB IC20 combos (AID 1671464); conditions: stronger effect = higher value;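 note: cells exposed to compound for 96 hours before readout; 0% = vehicle DMSO and 100% = high DMSO killing control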
# [20] = growth inhibition of DIPG glioma cells, dose response, cell-based, JHH-DIPG-1, MIPE4.0, CellTiter-Glo, qHTS (AID 1347062; cut-off not given, nearly all actives have AC50 up to about 27 µM); conditions: JHH-DIPG-1 viability, CellTiter-Glo ATP luminescence
# [21] = growth inhibition of DIPG glioma cells, dose response, cell-based, SU-DIPG-IV, MIPE4.0, CellTiter-Glo, qHTS (AID 1347063; cut-off not given, nearly all actives have AC50 up to about 30 µM;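 note: compound exposure lasted 48 hours before the viability readout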); conditions: SU-DIPG-IV viability, CellTiter-Glo ATP luminescence
# [22] = target: Mitogen-activated protein kinase 7 (Homo sapiens) (UniProt Q13164); assay: ERK5 transactivation activators in reporter cells, primary screen, cell-based, HTS (AID 1508626;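 active = luciferase signal above three times the same-plate solvent-only control wells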;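 note: luciferase driven by Gal4-ERK5 fusion binding five Gal4 sites before minimal TATA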); conditions: HeLa Gal4-ERK5 transactivation, 18 h, at 5 µM, stronger effect = higher value
# Sequence of Mitogen-activated protein kinase 7 (Homo sapiens) (Q13164 whole entry, looked up, the tested form may be a part): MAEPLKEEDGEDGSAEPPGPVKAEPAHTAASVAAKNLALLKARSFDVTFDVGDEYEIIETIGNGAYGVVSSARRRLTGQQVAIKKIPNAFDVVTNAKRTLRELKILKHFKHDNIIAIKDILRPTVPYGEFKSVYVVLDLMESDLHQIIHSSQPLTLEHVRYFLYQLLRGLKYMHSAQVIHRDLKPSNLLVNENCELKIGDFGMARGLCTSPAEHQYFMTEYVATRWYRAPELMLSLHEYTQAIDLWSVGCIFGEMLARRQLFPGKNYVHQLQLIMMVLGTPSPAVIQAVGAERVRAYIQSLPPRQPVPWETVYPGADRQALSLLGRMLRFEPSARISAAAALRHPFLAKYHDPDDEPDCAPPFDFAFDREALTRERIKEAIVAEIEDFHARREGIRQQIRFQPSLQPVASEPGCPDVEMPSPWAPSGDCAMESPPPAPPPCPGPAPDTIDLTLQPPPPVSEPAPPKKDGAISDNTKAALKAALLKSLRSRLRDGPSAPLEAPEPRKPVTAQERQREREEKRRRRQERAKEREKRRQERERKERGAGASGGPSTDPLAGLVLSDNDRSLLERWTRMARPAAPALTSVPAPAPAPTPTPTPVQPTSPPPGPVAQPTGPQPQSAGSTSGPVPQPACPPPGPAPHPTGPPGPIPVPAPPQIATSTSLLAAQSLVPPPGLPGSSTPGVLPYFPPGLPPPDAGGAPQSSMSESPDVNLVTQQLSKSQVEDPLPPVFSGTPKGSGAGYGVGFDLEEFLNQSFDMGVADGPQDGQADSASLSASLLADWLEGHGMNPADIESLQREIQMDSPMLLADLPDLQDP
# [23] = target: ATP-dependent translocase ABCB1 (Homo sapiens) (UniProt P08183); assay: MDR1 (ABCB1) efflux transporter inhibition, cell-based (AID 377; in the data active = fluorescence slope change above about 50%); conditions: MDR1-expressing cells, fluorescent substrate accumulation slope; stronger effect = higher value; concentration not given here
# Sequence of ATP-dependent translocase ABCB1 (Homo sapiens) (P08183 whole entry, looked up): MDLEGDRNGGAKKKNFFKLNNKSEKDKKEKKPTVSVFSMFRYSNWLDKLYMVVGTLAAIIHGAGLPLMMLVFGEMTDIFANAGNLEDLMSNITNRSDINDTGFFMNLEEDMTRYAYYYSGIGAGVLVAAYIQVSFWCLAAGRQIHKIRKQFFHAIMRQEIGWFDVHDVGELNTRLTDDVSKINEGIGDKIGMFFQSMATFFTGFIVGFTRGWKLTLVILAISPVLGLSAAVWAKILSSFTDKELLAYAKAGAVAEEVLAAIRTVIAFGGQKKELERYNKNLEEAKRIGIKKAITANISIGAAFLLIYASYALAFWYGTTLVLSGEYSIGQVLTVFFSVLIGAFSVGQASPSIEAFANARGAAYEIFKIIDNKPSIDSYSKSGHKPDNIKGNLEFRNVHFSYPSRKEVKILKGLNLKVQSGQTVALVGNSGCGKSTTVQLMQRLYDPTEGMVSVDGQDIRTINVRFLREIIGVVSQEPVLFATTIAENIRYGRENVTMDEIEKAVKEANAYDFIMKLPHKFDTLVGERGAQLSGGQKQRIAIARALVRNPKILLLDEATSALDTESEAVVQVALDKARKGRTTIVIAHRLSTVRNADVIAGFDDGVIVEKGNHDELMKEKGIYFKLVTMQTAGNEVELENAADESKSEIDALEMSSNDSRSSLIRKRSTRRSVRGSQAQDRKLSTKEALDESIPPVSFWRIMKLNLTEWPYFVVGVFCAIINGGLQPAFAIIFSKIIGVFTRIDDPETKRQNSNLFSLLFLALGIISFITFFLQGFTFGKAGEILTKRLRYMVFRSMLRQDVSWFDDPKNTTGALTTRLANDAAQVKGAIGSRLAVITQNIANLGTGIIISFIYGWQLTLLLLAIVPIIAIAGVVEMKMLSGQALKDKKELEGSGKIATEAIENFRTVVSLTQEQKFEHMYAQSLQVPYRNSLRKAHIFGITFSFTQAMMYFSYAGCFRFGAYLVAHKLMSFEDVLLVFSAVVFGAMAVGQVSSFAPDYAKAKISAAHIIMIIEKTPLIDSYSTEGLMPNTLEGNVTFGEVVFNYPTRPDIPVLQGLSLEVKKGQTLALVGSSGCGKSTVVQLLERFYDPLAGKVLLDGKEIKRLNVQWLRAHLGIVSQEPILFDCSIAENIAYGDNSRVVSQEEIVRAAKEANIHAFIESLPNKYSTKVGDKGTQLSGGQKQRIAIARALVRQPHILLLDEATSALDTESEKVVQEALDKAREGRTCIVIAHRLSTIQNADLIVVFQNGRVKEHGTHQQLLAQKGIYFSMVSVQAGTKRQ
# [24] = liver-stage malaria parasite growth inhibition, primary screen, cell-based, HepG2, luciferase luminescence, HepG2 viability (AID 624349; in the data active = parasite load remaining mostly below about 12%, no sharp cut-off; inactive = mostly above about 10%;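 note: 100% = mean of DMSO negative control wells on the same plate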); conditions: P. berghei liver stage in HepG2, luciferase luminescence, concentration not given here; parasite load remaining: stronger effect = lower value; viability: measured here: HepG2 viability without parasites
# [25] = target: NAD(+) hydrolase SARM1 (Homo sapiens) (UniProt Q6SZW1); assay: SARM1 TIR NADase inhibitors, cell lysate, NAD-Glo luminescence (AID 1508614;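 active = compound whose remaining NAD level is above about 45 nM, limit read from the data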;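 note: higher remaining NAD means stronger inhibition of SARM1 NADase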); conditions: SAM-TIR HEK293T lysate NADase, at 1 µM, stronger effect = higher value
# Sequence of NAD(+) hydrolase SARM1 (Homo sapiens) (Q6SZW1 whole entry, looked up): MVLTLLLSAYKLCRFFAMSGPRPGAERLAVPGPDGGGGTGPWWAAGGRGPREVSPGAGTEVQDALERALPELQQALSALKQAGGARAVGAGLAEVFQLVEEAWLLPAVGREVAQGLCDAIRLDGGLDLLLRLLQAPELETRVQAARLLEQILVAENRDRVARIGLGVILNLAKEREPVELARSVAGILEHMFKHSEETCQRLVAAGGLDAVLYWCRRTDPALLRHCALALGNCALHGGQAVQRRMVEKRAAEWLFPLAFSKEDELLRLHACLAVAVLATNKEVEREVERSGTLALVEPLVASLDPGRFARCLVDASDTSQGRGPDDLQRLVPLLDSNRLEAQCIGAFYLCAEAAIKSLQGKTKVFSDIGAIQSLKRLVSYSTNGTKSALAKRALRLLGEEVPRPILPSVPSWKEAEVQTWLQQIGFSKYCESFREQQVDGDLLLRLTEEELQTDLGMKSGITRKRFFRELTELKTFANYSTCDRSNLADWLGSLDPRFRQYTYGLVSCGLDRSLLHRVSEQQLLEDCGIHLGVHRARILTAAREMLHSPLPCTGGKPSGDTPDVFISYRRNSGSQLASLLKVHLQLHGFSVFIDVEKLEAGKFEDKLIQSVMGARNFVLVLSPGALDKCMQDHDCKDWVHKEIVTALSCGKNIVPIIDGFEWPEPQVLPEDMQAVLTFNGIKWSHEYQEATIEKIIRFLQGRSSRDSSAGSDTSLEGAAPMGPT
# [26] = stronger effect = lower value, cell number ratio, induced over uninduced
# [27] = measured here: relative caspase fold change +Dox/-Dox
# [28] = measured here: total cells with miR-34 induction, stronger effect = lower value
# [29] = measured here: total cells without miR-34 induction
# [30] = MELAS cybrid survival, CellTiter-Glo 48 h, stronger effect = higher value
# [31] = Rieske KO mouse fibroblast survival, CellTiter-Glo 72 h
# [32] = measured here: combination with BGB IC40, at 0.05 µM
# [33] = measured here: with BGB IC20 combination, at 0.5 µM
# [34] = measured here: with cisplatin IC20 combination, at 0.5 µM
# [35] = measured here: combination with cisplatin, at 0.5 µM
# [36] = measured here: combination with cisplatin, at 5 µM
compound,measurement,setting,value
COC1C(OC(N)=O)C(O)C(Oc2ccc3c(O)c(NC(=O)c4ccc(O)c(CC=C(C)C)c4)c(=O)oc3c2C)OC1(C)C (stereo not drawn),inhibition,[1],-15.7% (inactive)
same,fold change,[2]; [26],0.913 (inactive) and 0.926 (inactive)
same,fold change,[2]; [27],2.12 and 1.18
same,cell count,[2]; [28],9290 and 8980
same,cell count,[2]; [29],10200 and 9700
same,z-score,[3]; [30],-0.751 (inactive) and -0.28 (inactive)
same,z-score,[3]; [31],-1.31 and -0.896
same,z-score,[4],0.215 (inactive)
same,inhibition,"[5]; at 0.5 µM, stronger effect = higher value",-3.51% (inactive)
same,inhibition,"[5]; measured here: combination with BGB IC20, at 0.005 µM",-14%
same,inhibition,"[5]; measured here: combination with BGB IC40, at 0.005 µM",-18.4%
same,inhibition,[5]; [32],-8.09%
same,inhibition,"[5]; measured here: combination with cisplatin, at 0.5 µM, stronger effect = higher value",-1.03%
same,inhibition,"[5]; measured here: combination with cisplatin, at 5 µM, stronger effect = higher value",-41%
same,inhibition,"[6]; BGB combo, at 5 µM",-12%
same,inhibition,[6]; at 0.5 µM,-8.11% (inactive)
same,inhibition,"[6]; cisplatin combo, at 5 µM",0.721%
same,inhibition,[6]; [33],3.35%
same,inhibition,[6]; [34],2.19%
same,inhibition,"[6]; single agent, at 5 µM",-35.9%
same,inhibition,"[7]; BGB IC20 combo, at 0.005 µM",-23.7%
same,inhibition,"[7]; BGB IC40 combo, at 0.005 µM",-54.1%
same,inhibition,"[7]; BGB IC40 combo, at 0.05 µM",-30.8%
same,inhibition,[7]; at 0.5 µM,-1.24% (inactive)
same,inhibition,"[7]; cisplatin combo, at 0.05 µM",-30.8%
same,inhibition,"[7]; cisplatin combo, at 0.5 µM",-1.05%
same,inhibition,"[7]; cisplatin combo, at 5 µM",-22.8%
same,inhibition,"[7]; measured here: 5 uM single agent, at 5 µM",-16.3%
same,inhibition,[8]; at 0.5 µM,-15% (inactive)
same,inhibition,[8]; [32],-15.8%
same,inhibition,[8]; [35],17.7%
same,inhibition,[8]; [36],-65.5%
same,inhibition,[9]; at 0.5 µM,-17.6% (inactive)
same,inhibition,"[9]; measured here: with BGB IC20, at 0.5 µM",-24%
same,inhibition,"[9]; measured here: with BGB IC20, at 5 µM",20.3%
same,inhibition,"[9]; measured here: with cisplatin IC20, at 0.5 µM",-30.3%
same,inhibition,"[9]; measured here: with cisplatin IC20, at 5 µM",-20.2%
same,inhibition,"[9]; single agent, at 5 µM",-19%
same,inhibition,[10]; at 0.5 µM,-21.7% (inactive)
same,inhibition,"[10]; measured here: combination with BGB at IC20, at 0.5 µM",-45.3%
same,inhibition,"[10]; measured here: combination with cisplatin at IC20, at 0.5 µM",-25.6%
same,inhibition,[11]; at 0.5 µM,-9.35% (inactive)
same,inhibition,"[11]; measured here: combo with BGB at IC20, at 0.5 µM",-5.37%
same,inhibition,"[11]; measured here: combo with cisplatin at IC20, at 0.5 µM",-13.3%
same,inhibition,[12]; at 0.5 µM,-6.21% (inactive)
same,inhibition,"[12]; measured here: inhibition with BGB combination, at 0.05 µM",-33.1%
same,inhibition,"[12]; measured here: inhibition with cisplatin combination, at 0.05 µM",-19.6%
same,inhibition,[13]; at 0.5 µM,-20.5% (inactive)
same,inhibition,[13]; [35],-9.82%
same,inhibition,[13]; [36],-11.7%
same,inhibition,[14]; at 0.5 µM,-31.4% (inactive)
same,inhibition,"[14]; measured here: BGB combination, at 0.5 µM",-38.4%
same,inhibition,"[14]; measured here: BGB combination, at 5 µM",-32.4%
same,inhibition,"[14]; measured here: cisplatin combination, at 0.5 µM",-35.8%
same,inhibition,"[14]; measured here: cisplatin combination, at 5 µM",-21%
same,inhibition,"[15]; BGB combination, concentration series, at 5 µM",-28.9%
same,inhibition,[15]; at 0.5 µM,-15.6% (inactive)
same,inhibition,"[15]; cisplatin combination, concentration series, at 5 µM",-9.79%
same,inhibition,[16]; at 0.5 µM,-3.92% (inactive)
same,inhibition,"[16]; measured here: combo with BGB IC20, at 0.5 µM",3.16%
same,inhibition,"[16]; measured here: combo with cisplatin IC20, at 0.5 µM",-8.92%
same,inhibition,[17]; at 0.5 µM,-4.18% (inactive)
same,inhibition,"[17]; cisplatin combination, at 0.5 µM",1.57%
same,inhibition,"[17]; cisplatin combination, at 5 µM",-32.1%
same,inhibition,"[17]; measured here: BGB IC40 combination 0.05 uM, at 0.05 µM",37.7%
same,inhibition,"[17]; single agent, at 5 µM",-18.6%
same,inhibition,[18]; at 0.5 µM,-22.3% (inactive)
same,inhibition,"[18]; cisplatin combo, at 5 µM",18.1%
same,inhibition,"[18]; measured here: BGB IC40 combination, at 0.05 µM",-10.1%
same,inhibition,[18]; [35],-16.8%
same,inhibition,"[18]; single agent, at 5 µM",-14.1%
same,inhibition,[19]; at 0.5 µM,-43.4% (inactive)
same,inhibition,[19]; [33],-36.9%
same,inhibition,[19]; [34],-46.6%
same,inhibition,"[19]; single agent, at 0.05 µM",-14.9%
same,inhibition,"[19]; single agent, at 5 µM",4.54%
COc1ccc2ccc(=O)oc2c1CC=C(C)C,inhibition,[1],9.51% (inactive)
same,outcome,[20],inactive
same,outcome,[21],inactive
same,fold change,[2]; [26],0.94 (inactive)
same,fold change,[2]; [27],0.78
same,cell count,[2]; [28],8510
same,cell count,[2]; [29],9050
same,z-score,[3]; [30],-0.211 (inactive)
same,z-score,[3]; [31],-1.1
same,luciferase signal,[22],36 AU (inactive)
CN1[C@@H]2CC[C@H]1CC(OC(=O)[C@H](CO)c1ccccc1)C2 (stereo partly drawn),fluorescence slope change,[23],17.8% (inactive)
same,parasite load remaining,[24],60.1% (inactive)
same,viability,[24],43.8%
same,inhibition,[1],-17.7% (inactive)
same,fold change,[2]; [26],0.891 (inactive)
same,fold change,[2]; [27],1.14
same,cell count,[2]; [28],8370
same,cell count,[2]; [29],9390
same,z-score,[3]; [30],-0.995 (inactive)
same,z-score,[3]; [31],-0.351
same,remaining NAD,[25],10 nM (inactive)
same,luciferase signal,[22],144 AU (inactive)

# — PubChem BioAssay
